# An excerpt weighted towards active compounds, which were near 1% of everything screened.
# Prostate diff = LNCaP prostate cell differentiation activation; flow cytometry side scatter, 4 d; side scatter shift, % at 10 µM; 24,000 compounds, 0.56% hits; AID 795;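 active means side scatter shift above 30%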;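 further: androgen-responsive LNCaP prostate cancer cells in charcoal-stripped serum medium; percent of cells past a gate set so DMSO wells show 10% shift; higher shift means more granular cells and more differentiation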
# 26S disassembly = blocks ATP-dependent breakdown of the yeast 26S proteasome. inhibition of disassembly, % (no concentration beside the values). anti-FLAG beads, GFP-proteasome disassembly, flow cytometry. 24,000 compounds, 0.2% hits;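 active means inhibition of disassembly above about 33%, limit read from the data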;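 further: plate controls were ATP control with full disassembly for no effect and ATP-gamma-S intact proteasomes for full effect; higher percent means more bead fluorescence retained so stronger block of disassembly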
# S aureus QS inh = blocks AIP-induced quorum sensing reporter in S. aureus | S. aureus RN6390 RNAIII-GFP reporter, flow cytometry 3 h | 24,000 compounds, 0.3% hits | inhibition, % at 2 µM;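 active means share of bacteria positive for the green fluorescent reporter and its mean brightness both inhibited by 50% or more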;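 further: 0% = AIP-stimulated control and 100% = unstimulated bacteria without AIP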
# Numbers without * were called inactive.
SMILES,Prostate diff,26S disassembly,S aureus QS inh
O=C(COc1ccc2ccccc2c1)N1CCN(C2CCN(Cc3ccccc3)CC2)CC1,46*,3,0
CCCNS(=O)(=O)c1ccc(OCC(=O)N2CCN(Cc3ccccc3)CC2)cc1,13,-1,0
CCCCn1c(O)c(C(CC)=Nc2cccc(C(=O)O)c2)c(=O)[nH]c1=O,5,-1,-1
